# Inconclusive results are not listed. Entries that show only a call come without a potency. Active and inactive are the calls of the source. Calls follow the shape of the dose curve; as a rule, active = well fitted inhibition curve with a large enough effect; inconclusive = small, poorly fitted or top-dose-only effect; inactive = flat fitted curve, though single readings scatter.
# Molecular target: Calcium and integrin-binding protein 1 (Homo sapiens) (UniProt Q99828)
# Assay: Primary qHTS for Identification of Calcium Integrin Binding Protein 1 (CIB1) Competitor (AID 1508620); also: top concentration of the series differs between compounds
# Settings: CIB1-GST / FITC-alphaIIb peptide fluorescence polarization; series mostly up to 114 µM
# Outline: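 Fluorescence polarization competition: GST-tagged CIB1 (1 uM final) preincubated with compound 15 min at room temperature, then FITC-labelled alphaIIb peptide (100 nM final) added. After 15 min at room temperature, polarization read at Ex 480/Em 540.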
# Calcium and integrin-binding protein 1 (Homo sapiens), sequence (Q99828 whole entry, looked up): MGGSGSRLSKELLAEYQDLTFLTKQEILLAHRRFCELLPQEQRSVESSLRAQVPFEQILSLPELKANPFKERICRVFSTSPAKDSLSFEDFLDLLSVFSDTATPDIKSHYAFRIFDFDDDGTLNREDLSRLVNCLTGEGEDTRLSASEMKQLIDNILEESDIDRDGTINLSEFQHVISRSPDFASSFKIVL
row,SMILES,Potency
1,Cc1cnc(-c2ccccc2C(C)C)nc1NCC1CN(c2cccnc2)C1,inactive
2,CN(C)c1cnc2c(O)ccc([S+](=O)([O-])Nc3ccccc3F)c2c1,inactive
3,O=C(O)c1ccc(S(=O)(=O)N[C@H](Cc2ccc(C(F)(F)F)cc2)C(=O)O)cc1,inactive
4,Cc1ccc(N[S+](=O)([O-])c2cc3c(cc2CCc2ccccc2)NC(=O)CO3)cc1C,inactive
